Anesthetic bind – binds horse apoferritin like a general anesthetic. P02791. apoferritin/1-aminoanthracene competitive binding, fluorescence. Potency, µM (series often up to 77.5 µM), usual class: inhibitors. actives 0.074% (n = 350,000); note: nearly all actives have a fitted effect of over 20% in size
Target sequence (P02791 2-175 limits assumed): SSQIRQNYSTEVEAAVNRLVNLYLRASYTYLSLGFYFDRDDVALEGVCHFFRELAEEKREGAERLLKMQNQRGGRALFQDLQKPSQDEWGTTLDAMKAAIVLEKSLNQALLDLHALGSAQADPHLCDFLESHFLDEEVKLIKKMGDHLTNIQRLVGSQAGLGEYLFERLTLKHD
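Apoferritin-based anesthetic binding model; compound displacement of fluorescent 1-AMA measured as endpoint fluorescence after 10 minutes at room temperature, scaled to free-ligand and complex controls.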
rTrxR1 inhibitor – inhibitors of rat thioredoxin reductase 1 | recombinant rTrxR1, NADPH fluorescence consumption, selenite substrate | Potency, µM (titrated, usually from 114 µM), most hits filed as inhibitors | actives 1% (n = 390,000); note: nearly all actives have a fitted effect of over 65% in size
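Rat TrxR1 (90 nM in the dispensed reagent) was pre-reduced with 400 uM NADPH for 5 min at room temperature, then incubated with compound for 15 min. After 400 uM selenite was added, NADPH fluorescence (Ex 340/Em 450 nm) was followed for 8 min.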
IDH1 R132H inh – inhibitors of human mutant IDH1 R132H. Potency, µM (highest dose often 76.6 µM), usual class: inhibitors. actives 0.093% (n = 390,000). AID 602179. IDH1-R132H enzyme, NADPH consumption, diaphorase/resazurin fluorescence; note: nearly all actives have a fitted effect of over 65% in size
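IDH1-R132H (0.5 ug/mL) preincubated 30 min with compound, then NADPH (0.016 mM) and alpha-KG (2 mM) added; 80 min at RT, pH 7.5. Remaining NADPH coupled via diaphorase/resazurin to fluorescence (540/590 nm); concentration-response curves normalized to no-enzyme control.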
GALK inh – galactokinase (human) inhibition. Potency, µM (top dose mostly 57.5 µM), most hits filed as inhibitors. AID 1868. Purified GALK, Kinase-Glo residual ATP luminescence. actives 0.007% (n = 270,000). P51570
Target sequence (P51570 whole entry, looked up): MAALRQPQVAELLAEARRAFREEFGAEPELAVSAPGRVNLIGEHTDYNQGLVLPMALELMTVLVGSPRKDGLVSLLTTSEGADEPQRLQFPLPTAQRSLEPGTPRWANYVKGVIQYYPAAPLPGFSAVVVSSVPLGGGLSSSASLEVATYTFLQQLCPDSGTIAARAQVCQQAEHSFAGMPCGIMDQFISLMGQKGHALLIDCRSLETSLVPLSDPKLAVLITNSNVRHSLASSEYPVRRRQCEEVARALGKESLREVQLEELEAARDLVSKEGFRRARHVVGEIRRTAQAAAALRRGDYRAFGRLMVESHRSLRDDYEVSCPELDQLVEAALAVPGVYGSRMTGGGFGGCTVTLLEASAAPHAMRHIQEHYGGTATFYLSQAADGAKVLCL
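Compounds were pin-transferred into ATP buffer (35 uM final), then GALK plus galactose (5 nM, 100 uM final) was added. After 1 h at room temperature, Kinase-Glo Plus was added and luminescence read after 10 min.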
TrxR1 substrate – substrates of rat thioredoxin reductase 1. AID 588456. O89049. Potency, µM (series often up to 114 µM). actives 0.01% (n = 390,000). purified TrxR1 substrate turnover, NADPH consumption readout; note: nearly all actives have a fitted effect of over 50% in size
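Rat TrxR1, dispensed at 90 nM, was prereduced with 400 uM NADPH (final) for 5 min at ~22 deg C, then incubated with compound 15 min before 400 uM selenite. A first-read NADPH fluorescence drop versus no-compound background flagged substrates.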
PKM2 act – activators of human pyruvate kinase M2. P14618. purified PKM2, Kinase-Glo ATP luminescence, activation; response scale: 0% is enzyme alone, no compound. Potency, µM (doses to about 57.5 µM), hits mostly activators. actives 0.34% (n = 260,000); note: nearly all actives have a fitted effect of over 55% in size
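Kinase-Glo luminescence reports ATP generated from ADP (0.1 mM) and PEP (0.5 mM) by purified hPK-M2 after 1 h at room temperature, pH 7.2 imidazole buffer; intermediate enzyme activity allows detecting inhibitors and activators.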
Hits are given with their value; 0 = inactive; ? = inconclusive; - = not tested or not shown; [ ] = another dose, or the depositor's remark. Rows were chosen to be rich in hits. Some 1.3% of all compounds tested hit in one or more screens of this group. Calls come from the whole dose curve; as a rule, active = well fitted curve in the direction sought with a large enough effect; inconclusive = small, poorly fitted or top-dose-only effect, or another doubt; inactive = no such curve, though single readings can be large; an effect the other way counts as inactive or inconclusive.

SMILES | Anesthetic bind | rTrxR1 inhibitor | IDH1 R132H inh | GALK inh | TrxR1 substrate | PKM2 act
N#CC(C#N)=Cc1ccc(-c2ccc(S(=O)(=O)N=C(N)N)cc2)o1 | 0 | ? | 0 | 0 | 0 | 18µM
CCC1CN(C(=O)N2CCC(C(=O)NCCC3=CCCCC3)CC2)c2ccccc2O1 (configuration not stated) | 0 | 0 | 0 | - | 0[11.4 µM] | -
CCOc1ccc(/C=C/C(=O)c2cc(Br)ccc(=O)c2O)cc1 | 0 | 35µM | 0 | 0 | 0 | 0
CS(=O)(=O)c1ccc(C(=O)Nc2ccc(N3CCOCC3)cc2)c(Cl)c1 | 0 | 0 | 0 | 0 | 0 | 0
CC(=O)OCC1OC(n2ccc3ccccc32)C(OC(C)=O)C(OC(C)=O)C1OC(C)=O (configuration not stated) | 0 | 0 | 0 | 0 | 0 | 0
Cc1oc(-c2cccs2)nc1CS(=O)CC(=O)NC1CCCCCC1 (configuration not stated) | ? | 5µM | 0 | 0 | 0 | 0
CCc1cccc(NC(=O)CN(C)S(=O)(=O)c2ccc3c(c2)CCCN3C(C)=O)c1 | 0 | 0 | 0 | - | 0 | -
Cc1ccc(-c2c(C#N)c(N)nc3c2CCCC3)o1 | 0 | 31.6µM | 0 | 0 | 0 | 0
O=C1ON=C(c2ccccc2)/C1=C/c1ccccc1 | 0 | 4.47µM | 0 | 0 | 0 | 0
C[C@H](Cc1ccc(O)c(O)c1)[C@@H](C)Cc1ccc(O)c(O)c1 | - | 12.6µM | - | - | 0 | -
C/C(=C1/C=Nc2ccccc21)c1ccc(N(C)C)cc1 | - | 0 | - | - | 0[0.0914 µM] | -
O=C(NCc1nnc2c(C(F)(F)F)cc(Cl)cn12)C1CCCC1 | 0 | 0 | 0 | 0 | 0 | 0
Cc1nc(SCc2ccccc2)c2ccsc2n1 | 0 | 0 | 0 | 0 | 0 | 15.8µM
O=C1CC(N2CCC(c3nc4ccccc4o3)CC2)C(=O)N1c1ccc(Cl)c(C(F)(F)F)c1 (configuration not stated) | ? | 18µM | 0 | 0 | 0 | 0
Cc1cc(O)c(C=O)c2c1C(=O)Oc1c(CO)c(O)c3c(c1O2)C(O)OC3=O (configuration not stated) | ? | 50µM | 0 | 0 | 0 | 0
O=C(O)C(Cc1ccccc1)N1C(=O)/C(=C/C=C/c2ccco2)SC1=S (configuration not stated) | 0 | 20µM | 0 | 0 | 0 | 0
Cc1ccc(S(=O)(=O)c2nc(-c3ccccc3)oc2N2CCN(c3ccccc3)CC2)cc1 | 0 | 0 | 0 | - | 0 | -
Cc1ccc(NCC(=O)c2ccccc2)cc1Cl | 0 | 0 | 0 | 0 | 0 | 0
O=[N+]([O-])c1ccc2c(c1)C=C/C2=C\c1ccc(C=S)cc1 | - | 0 | - | - | 0 | -
Cc1ccc(NC(=O)CSc2nc(=O)n(CCN3CCOCC3)c3c2CCC3)cc1Cl | 0 | 0 | 0 | - | 0 | -
CCCCC(C)/C=C(C)/C=C(\C)C(=O)NC1=CC(O)(/C=C/C=C/C=C/C(=O)NC2=C(O)CCC2=O)C2OC2C1=O (configuration not stated) | 0 | - | - | - | - | -
c1ccc2c(c1)sc[n+]2CCC1CCCCC1 | - | 0 | - | - | 0 | -
CC/C(=N\NC(=O)CSCc1ccccc1Cl)c1ccc2c(c1)OCCO2 | ? | 0 | 0 | - | 0 | 0
CCOc1cccc(C(=O)NC(=S)Nc2cccc(C)c2)c1 | 0 | 5.01µM | 0 | 0 | 0 | 0
COc1ccc(N2CC(NC(=O)CCc3ccccc3)CC2=O)cc1OC (configuration not stated) | 0 | 0 | 0 | - | 0 | -
SMILES | Anesthetic bind | rTrxR1 inhibitor | IDH1 R132H inh | GALK inh | TrxR1 substrate | PKM2 act
CC(OC(=O)c1ccccc1OCC(=O)Nc1ccc(Br)cc1)C(=O)NC1CCCC1 (configuration not stated) | - | 0 | - | - | 0 | -
c1ccc(-c2nc(SCC3CCCCO3)n[nH]2)cc1 (configuration not stated) | - | 0 | - | - | 0 | -
FC(F)(F)c1cccc(N2CCN(c3ncnc4c3nc3n4CCCC3)CC2)c1 | 0 | 0 | 0 | - | 0 | -
O=C(COc1ccccc1)NC1CCCCC1 | 0 | 0 | 0 | - | 0 | 0
CC(=O)OCC1=C(C(=O)OC(C)(C)C)N2C(=O)[C@@H](NC(=O)Cc3ccccc3)[C@H]2SC1 | - | 6.3µM | 0 | - | 0 | -
Cc1ccc(-c2cc(C(=O)O)c3cc(Br)ccc3n2)o1 | 0 | ? | 0 | 0 | 0 | 0
CCOc1ccc(NS(=O)(=O)c2ccc(C(=O)N(C)C)s2)cc1 | 0 | 0 | 0 | - | 0 | -
COc1ccc(S(=O)(=O)N2CN(Cc3ccco3)c3nc4ccccc4nc32)cc1 | 0 | 35µM | 0 | 0 | 0 | ?
Nc1nc[nH]c(=O)c1N | - | 0 | - | - | 0 | -
Cc1cc2c(cc1C)C(=O)C(Br)=C(N)C2=O | - | 50µM | 0 | - | 0 | -
O=C(CCl)N1N=C(c2cccs2)CC1c1ccco1 (configuration not stated) | 0 | 14µM | 0 | 0 | 0 | 0

Assay outcomes from PubChem BioAssay.
